SENP8 block-1 – inhibitors of human SENP8 protease; 360,000 tested, 0.64% active; inhibition, % at 20 µM; recombinant SENP8, Nedd8 substrate fluorescence; in the data active means inhibition mostly above about 40%, no sharp cut-off; inactive means mostly below about 27%
SENP6 block – inhibitors of human SENP6 protease. 330,000 tested, 1.8% active. inhibition, % at 10 µM. Q9GZR1. Recombinant SENP6 catalytic domain, aminoluciferin luminescence;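 active means inhibition above about 50% at the single tested dose, limit read from the data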;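 further: plate controls were DMSO wells with enzyme for no effect and DMSO wells lacking enzyme for full effect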
Target sequence (Q9GZR1 628-1112 limits assumed): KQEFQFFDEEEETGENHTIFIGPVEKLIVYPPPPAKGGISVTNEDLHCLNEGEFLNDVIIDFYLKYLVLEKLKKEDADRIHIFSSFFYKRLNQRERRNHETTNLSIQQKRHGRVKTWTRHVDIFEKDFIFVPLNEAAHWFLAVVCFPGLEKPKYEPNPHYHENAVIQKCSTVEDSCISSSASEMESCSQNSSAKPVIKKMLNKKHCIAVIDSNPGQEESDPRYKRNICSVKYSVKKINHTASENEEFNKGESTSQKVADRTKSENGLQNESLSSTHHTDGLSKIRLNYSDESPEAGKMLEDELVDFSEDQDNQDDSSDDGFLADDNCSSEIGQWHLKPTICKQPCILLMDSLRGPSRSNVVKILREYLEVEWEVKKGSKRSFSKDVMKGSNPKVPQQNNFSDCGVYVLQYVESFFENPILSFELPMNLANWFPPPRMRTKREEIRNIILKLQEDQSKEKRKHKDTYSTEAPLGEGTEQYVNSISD
SENP8 block-2 – SENP8 protease inhibition. Q96LD8. purified SENP8, Z-RLRGG-aminoluciferin cleavage, luminescence. inhibition, % at 10 µM. 330,000 tested, 1.2% active; in the data active means inhibition above about 50%
SENP7 inh – SENP7 protease inhibition; Q9BQF6; recombinant SENP7, Z-RLRGG-aminoluciferin luminescence, 40 min; inhibition, % at 5 µM; 330,000 tested, 1.5% active; AID 434973;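 active means inhibition above about 50% at the single test dose, limit read from the data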;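 further: plate controls were DMSO with enzyme for no effect and no enzyme buffer wells for full effect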
LGR2 antag – Drosophila LGR2 receptor signaling inhibition; inhibition, % at 9.99 µM; HEK293 LGR2, CRE-luciferase, bursicon-stimulated, 4 h; 380,000 tested, 0.35% active; AID 720647;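 active means drop in luminescence signal, shown as inhibition above about 50% in the replicate tests, limit read from the data, passing the limit was not always enough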;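 further: agonist challenge used bursicon conditioned medium at about half maximal strength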
HSP90 inh – inhibitors of HSP90 luciferase refolding in rabbit reticulocyte lysate | luciferase refolding luminescence, 3 h | inhibition, % at 5.6 µM | 290,000 tested, 0.91% active;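 active means inhibition above the screen-wide mean plus 3 SD, computed separately per campaign, cut at about 16% in these data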;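 further: 0% = DMSO wells and 100% = 60 µM geldanamycin wells; inhibitors lower the luminescence because luciferase stays unfolded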
* = called active by the depositor; i = inactive; ? = inconclusive; / = not tested or not shown. This is a sample that favours compounds with a hit; in the whole collection about 2.3% have one here.

SMILES	SENP8 block-1	SENP6 block	SENP8 block-2	SENP7 inh	LGR2 antag	HSP90 inh
Cc1ccc(S(=O)(=O)Nc2ccc3c(c2)CC(=O)N([C@@H](C)CO)C[C@H](C)[C@H](CN(C)Cc2ccc(C(=O)O)cc2)O3)cc1	/	/	/	/	10	/
Cc1cc(-c2nc3ccccc3s2)ccc1N	i	/	/	/	54*	/
COc1ccc(NC(=O)N(C)C[C@H]2OCCCC[C@@H](C)Oc3ccc(NC(=O)Cc4ccccc4)cc3C(=O)N([C@@H](C)CO)C[C@H]2C)cc1	/	/	/	/	2	/
Cc1c(C)c2ccc(OCC(=O)N3CCC(C(=O)O)CC3)cc2oc1=O	-173	-4	-3	-4	10	16*
CC(C)C(=O)N[C@H]1CCC2C3CC=C4C[C@@H](O)CC[C@]4(C)C3CC[C@@]21C (stereo partly drawn)	5	-13	-8	5	16	/
COc1cc(O)cc(O)c1C(=O)/C=C/c1ccccc1	38	-9	-10	-6	/	-1
COc1cccc(/C=N/Nc2ccc([N+](=O)[O-])cn2)c1O	-28	90*	84*	98*	67*	11
COc1ccc(NC(=O)N(C)C[C@@H]2Oc3ncc(-c4ccc(C#N)cc4)cc3C(=O)N([C@@H](C)CO)C[C@@H]2C)cc1	/	/	/	/	1	/
O=C(c1cc(-c2ccccc2Cl)nc2ccc(Br)cc12)N1CCN(c2ccccn2)CC1	6	-3	-15	-4	68*	9
COc1ccc(-c2ccc3c(c2)[C@@H]2[C@@H](CCN2S(=O)(=O)c2ccc(F)cc2)[C@H](CO)N3C)cc1	/	/	/	/	20	/
N=C1C=CC=C2C1=NC1(CCCCC1)N2O	36*	11	10	1	3	1
O=C(NCC[C@@H]1CC[C@H](NS(=O)(=O)c2ccccc2)[C@H](CO)O1)c1ccc2c(c1)OCO2	/	/	/	/	16	/
CC(=O)OCc1nc2ccccc2s1	0	-1	-10	0	/	-2
CN1CCN(C(=O)C[C@H]2C[C@H]3c4cc(NC(=O)CC5CC5)ccc4O[C@H]3[C@@H](CO)O2)CC1	/	/	/	/	9	/
O=C(/C=C/c1ccccc1)c1ccccn1	-39	34	3	-6	-50	-5
O=C(NCCN1CCc2ccccc2C1)Nc1ccc(F)cc1	26	-4	-13	-12	-8	-6
O=C1/C(=C/c2ccc(O)c(O)c2)SC(=S)N1Nc1ccccc1	28	/	/	/	/	-4
C[C@@H]1CN([C@@H](C)CO)C(=O)Cc2cc(NC(=O)c3ccncc3)ccc2O[C@H]1CN(C)S(=O)(=O)c1ccc(F)cc1	/	/	/	/	-6	/
Cc1cccc2c(N=Nc3ccc(S(=O)(=O)Nc4cccc(Cl)c4)cc3[N+](=O)[O-])c(O)[nH]c12	47*	-5	-11	0	-20	13
Cc1cc(C)c(C(=O)/C=C/c2ccc(C(C)C)cc2)c(=O)[nH]1	9	-6	0	-1	80*	2
Cc1cccc(OCC(=O)Nc2nnc(-c3ccco3)s2)c1	-256	-3	-8	-5	8	-4
O=C(C[C@@H]1CC[C@H]2[C@@H](COC[C@H](O)CN2Cc2nccs2)O1)NCc1ccccc1	/	/	/	/	-14	/
Oc1ccc(C2Nc3cccc4cccc(c34)N2)c(O)c1	45*	5	-5	3	/	-1
CN(C)C(=O)C[C@@H]1C=C[C@H](NC(=O)Nc2cccc(F)c2)[C@@H](CO)O1	/	/	/	/	3	/
C[C@H](CO)N1C[C@H](C)[C@H](CN(C)C(=O)Nc2cc(F)ccc2F)Oc2ncc(C#CCN(C)C)cc2C1=O	/	/	/	/	-9	/
SMILES	SENP8 block-1	SENP6 block	SENP8 block-2	SENP7 inh	LGR2 antag	HSP90 inh
Cc1[nH]n(-c2ccc(Cl)cc2)c(=O)c1N=Nc1cccnc1	43*	-21	-7	9	-51	6
Cn1nnnc1Sc1ncnc2scc(-c3cccc(C(F)(F)F)c3)c12	5	-7	5	-2	88*	/
Cc1ccc(N=Nc2c(N)[nH]n3c(=O)cc(-c4ccccc4)nc23)cc1	74*	1	4	2	/	1
CCOC(=O)c1c2c(n(-c3ccc(OC)cc3)c1C)C(=O)C(=O)c1ccccc1-2	110*	/	/	/	/	/
COc1ccc(C2C(C#N)=C(/N=C/N3CCN(C)CC3)OC3=C2C(=O)CC(C)(C)C3)cc1OC (stereo not drawn)	5	-27	-7	50*	17	0
CCC(=O)N1C[C@@H](O)COC[C@@H]2O[C@@H](CC(=O)NCc3cc(F)cc(F)c3)CC[C@H]21	/	/	/	/	-2	/
CCCOc1cccn2c(N(C)C(=O)c3ccccc3F)c(CC)nc12	12	/	/	/	3	/
CO[C@@H]1CN(C)C(=O)c2ccc(NS(C)(=O)=O)cc2OC[C@@H](C)N(C(=O)NC(C)C)C[C@@H]1C	/	/	/	/	2	/
C/C=C/c1ccc2c(c1)O[C@H](CN(C)C(=O)COC)[C@@H](C)CN([C@@H](C)CO)S2(=O)=O	/	/	/	/	11	/
N#C/C(=C\c1ccccc1O)C(=O)Nc1cccnc1	3	77*	51*	75*	-5	-5
Cc1ccc(C)c(S(=O)(=O)Nc2ccc(O)c(Sc3ncn[nH]3)c2)c1	20	6	1	0	-9	1
C=CCn1c(O)c(N=Nc2ccccc2[N+](=O)[O-])c2ccccc21	46*	/	/	/	-40	/
COC1=C(Br)C(=O)c2ncccc2C1=O	105*	/	/	/	?	/
C/C(=N\Nc1ccc(Cl)c(C(=O)O)c1)c1ccc2c(c1)OCO2	-12	-2	-2	3	-5	9
C[C@H](CO)N1C[C@H](C)[C@H](CN(C)Cc2ccc3c(c2)OCO3)Oc2ccc(NC(=O)CCN3CCOCC3)cc2C1=O	/	/	/	/	2	/
COc1ccc(C(=O)NCCn2cc(SCC(=O)Nc3nnc(C)s3)c3ccccc32)cc1	8	26	3	-1	-9	17*
O=C(N[C@H]1CC[C@@H](CC(=O)N2CCN(c3ccccc3)CC2)O[C@@H]1CO)c1ccccc1	/	/	/	/	21	/
CCCC[n+]1ccn(C2=C([O-])c3ccccc3C(=O)/C2=N\S(=O)(=O)c2ccc(Br)cc2)c1	74*	49	-1	22	13	1
O=C(NC(=S)Nc1ccc2c(c1)OCCO2)c1ccccc1F	20	-24	-9	2	-63	-1
COC(=O)C1=C(C)N(Cc2ccc(C(F)(F)F)cc2)C(=NCc2ccccc2)NC1c1cccc(F)c1 (stereo not drawn)	/	/	/	/	58*	/
NC(=S)N=Nc1c(O)n(C2OC(=O)c3ccccc32)c2ccccc12 (stereo not drawn)	49*	-7	-2	-1	/	6
O=c1c(C=NCCN2CCNCC2)c(-c2ccccc2)[nH]n1-c1ccc([N+](=O)[O-])cc1	/	93*	90*	84*	/	-2
C[C@H]1CN([C@@H](C)CO)C(=O)c2cccc(NC(=O)Nc3cccc4ccccc34)c2O[C@H]1CN(C)C(=O)Nc1ccc(C(F)(F)F)cc1	/	/	/	/	12	/
CCc1ccc(C(=O)COC(=O)c2cccs2)cc1	24	4	91*	97*	/	-2
O=c1c(Cl)c(Cl)cnn1-c1ccccc1	11	/	/	/	104*	-3
O=C(N[C@H]1CC[C@H](CCNS(=O)(=O)c2ccccc2Cl)O[C@@H]1CO)c1ccccc1	/	/	/	/	1	/
